Measurements taken from PubChem BioAssay AID602438 (Sanford-Burnham Center for Chemical Genomics, 2012).
The whole screen tested about 360,000 compounds, of which about 3,100 (0.86%) were called active.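 The calls were made as follows: active = inhibition or corrected inhibition above about 18%, plus a signal ratio from 0.5 to 1.5 (limit read from the data, passing the limit was not always enough); inactive = the rest.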 This excerpt belongs to a sample that is enriched for actives.

target: Neuropilin-1 (Homo sapiens) (UniProt O14786); test: NRP-1/CendR peptide interaction modulators – biochemical, fluorescence polarization, uHTS, primary screen (AID 602438); conditions: FAM-RPARPAR peptide binding to NRP-1, fluorescence polarization; at 25 µM; active compounds read high
Sequence (O14786 whole entry, looked up): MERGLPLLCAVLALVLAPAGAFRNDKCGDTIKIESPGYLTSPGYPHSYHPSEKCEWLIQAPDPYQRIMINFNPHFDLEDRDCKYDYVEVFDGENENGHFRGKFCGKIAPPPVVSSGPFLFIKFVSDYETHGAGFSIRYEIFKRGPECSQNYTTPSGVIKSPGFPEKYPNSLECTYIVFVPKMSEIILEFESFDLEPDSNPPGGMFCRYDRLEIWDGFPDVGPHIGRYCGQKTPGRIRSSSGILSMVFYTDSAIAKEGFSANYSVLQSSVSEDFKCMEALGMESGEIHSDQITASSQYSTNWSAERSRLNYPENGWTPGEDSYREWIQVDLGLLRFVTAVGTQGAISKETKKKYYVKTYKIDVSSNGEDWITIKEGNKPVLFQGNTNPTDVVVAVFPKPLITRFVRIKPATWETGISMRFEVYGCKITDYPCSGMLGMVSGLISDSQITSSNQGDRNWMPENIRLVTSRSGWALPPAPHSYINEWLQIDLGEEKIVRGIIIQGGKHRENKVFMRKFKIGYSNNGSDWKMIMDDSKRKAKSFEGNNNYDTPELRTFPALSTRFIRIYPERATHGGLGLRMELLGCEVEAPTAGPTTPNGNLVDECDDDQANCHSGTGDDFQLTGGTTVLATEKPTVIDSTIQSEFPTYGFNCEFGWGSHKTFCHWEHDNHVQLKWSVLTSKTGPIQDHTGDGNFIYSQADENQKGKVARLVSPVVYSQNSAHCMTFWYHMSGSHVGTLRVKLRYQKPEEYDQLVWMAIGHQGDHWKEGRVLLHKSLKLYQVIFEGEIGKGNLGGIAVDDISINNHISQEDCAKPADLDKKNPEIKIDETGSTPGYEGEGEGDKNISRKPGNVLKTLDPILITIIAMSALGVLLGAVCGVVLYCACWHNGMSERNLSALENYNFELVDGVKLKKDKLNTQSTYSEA

SMILES | inhibition
O=C(Cc1ccccc1Cl)N1CCOCC1 | 45.9% (active)
CC1CC1C(=O)OCC(=O)Nc1cccc(F)c1 (stereo not given) | 5.8% (inactive)
CCOc1ccc(N(CC(=O)NCCOc2ccccc2OC)S(=O)(=O)c2ccccc2)cc1 | -4.4% (inactive)
CCCCCCNC(=O)O[C@]12C[C@@H](C(=O)OC)[C@@H](C(=O)OC)C[C@@]1(O)CN(S(=O)(=O)c1ccc(C)cc1)C2 | -8.7% (inactive)
CCOC(=O)c1c(/N=C/C2C(=O)CC(C)(C)CC2=O)sc(C)c1C | -41.2% (inactive)
O=C(N/N=C/c1ccco1)c1csc2c1CCCC2 | 26.9% (active)
CCCC(=O)NC(Nc1ccccc1OC)C(Cl)(Cl)Cl (stereo not given) | -6.4% (inactive)
CCCn1nc2cc(C(=O)NCc3ccccc3)ccc2c1OCC | 27% (active)
COc1ncnc2c1ncn2CCCNCCN1CCOCC1 | 1% (inactive)
O=C(OCc1ccccc1)N1CCC2CC1c1cc(N3CCN(S(=O)(=O)c4cc(Cl)cc(Cl)c4)CC3)ccc12 (stereo not given) | 7.8% (inactive)
CN(C)C(=S)N=c1ssc(=S)n1Cc1ccco1 | -2.5% (inactive)
CCN(CC(=O)Nc1c(F)cccc1F)C(=O)c1cnc(C)cn1 | 3.1% (inactive)
COc1ccc(C(=O)COC(=O)c2ccc([N+](=O)[O-])s2)cc1OC | 24.3% (active)
COc1ccc(CN(C)C(=O)Cc2c[nH]c3ccccc23)c(OC)c1OC | -1.4% (inactive)
CCOC(=O)C(C)n1cnc2scc(-c3ccc(C)c(C)c3)c2c1=O (stereo not given) | 9.9% (inactive)
O=C1/C(=C/c2cccs2)CCC1C1CCCC1 (stereo not given) | 2.8% (inactive)
Cc1scc(C(=O)NNC(=S)NCc2ccccc2)c1C | 6.1% (inactive)
COc1ccccc1CCNS(=O)(=O)c1cc2c3c(c1)C(C)C(=O)N3CCC2 (stereo not given) | -11.3% (inactive)
CCc1cc2c(=O)c(-c3ccon3)c(N)oc2cc1OC | 36.1% (active)
CCN(CC)C(=O)c1nc[nH]c1C(=O)N(C)Cc1ccccc1 | 29.2% (active)

SMILES | inhibition
CCNC(=S)N(CCc1c(C)[nH]c2ccc(C)cc12)Cc1ccco1 | -23.4% (inactive)
COc1ccc(S(=O)(=O)/N=C2\C=C(NS(=O)(=O)c3ccccc3)C(=O)c3ccccc32)cc1 | 41.6% (active)
CCOC(=O)N1CCN(CC(=O)Nc2ccc(F)cc2)CC1 | -14.8% (inactive)
Cc1cc(=O)[nH]c(SCc2ccc(Cl)cc2)n1 | 21.5% (inactive)
CC1Cc2ccccc2N1CC(=O)Nc1ccc(S(N)(=O)=O)cc1 (stereo not given) | 3.7% (inactive)
COc1cc2c(cc1O)C(SC)=NC(C)(C)C2 | 9% (inactive)
O=C(O)c1ccc(COc2c(F)c(F)cc(F)c2F)o1 | 45.5% (active)
C#CC(C)(C)NC(=O)c1cnc(-c2ccccc2)nc1-c1ccccc1 | -0.8% (inactive)
Cc1ccc(CNS(=O)(=O)c2ccc3c(c2)N(C)CCO3)cc1 | -8.8% (inactive)
Cc1cc(C(=O)Nc2ccc(C)c(S(=O)(=O)N3CCOCC3)c2)c2ccccc2n1 | -3.5% (inactive)
O=C(NCCN1CCOC1=O)C1CCC(=O)N(CCc2ccc(Cl)cc2)C1 (stereo not given) | -0.8% (inactive)
COc1cc2c(cc1OC)C(Nc1ccc(S(N)(=O)=O)cc1)=NC(C)(C)C2 | 26.3% (active)
Cc1cc(C)cc(N(CCC#N)C(=O)CN2C(=O)NC3(CCCC3)C2=O)c1 | -5.9% (inactive)
COc1ccc(O)c(/C=N/N=C/c2cccc([N+](=O)[O-])c2)c1 | 6.7% (inactive)
Cc1ccc(-n2c(SCC(=O)NCc3ccc4c(c3)OCO4)nnc2-c2cccnc2)c(C)c1 | 8.7% (inactive)
COc1ccc(Nc2nc(-c3cccnc3)nc3ccccc23)cn1 | 55.4% (active)
N#Cc1cccc(CN2CCC(=O)N([C@H](CO)c3ccccc3)CC2)c1 | 9.5% (inactive)
COc1ccc([N+](=O)[O-])cc1N(CC(O)Cn1nnc2ccccc21)S(=O)(=O)c1ccc(C)cc1 (stereo not given) | 7% (inactive)
O=C(NCCCc1ccccc1)C1CCC(=O)N(CCc2ccc(Cl)cc2)C1 (stereo not given) | 8.8% (inactive)
O=C(Nc1nnc(COc2ccccc2)s1)Nc1ccccc1F | -10.8% (inactive)

SMILES | inhibition
CN(CC(=O)NCCc1ccc(S(N)(=O)=O)cc1)CC(=O)Nc1ccc(F)c(F)c1F | 7.4% (inactive)
CC(=O)Nc1cccc(NC(=O)CSc2nccn2Cc2ccc(F)cc2)c1 | 0.6% (inactive)
CSCCC(NS(=O)(=O)c1ccc(C)cc1)C(=O)N(C)CC(=O)Nc1ccccc1Br (stereo not given) | 3.9% (inactive)
O=C(CSCc1c(F)cccc1Cl)NCC1CCCO1 (stereo not given) | -9.5% (inactive)
O=C(O)c1ccc(NS(=O)(=O)c2ccc3c(c2)C(=O)c2cc(S(=O)(=O)Nc4ccc(C(=O)O)cc4)ccc2-3)cc1 | -59.7% (inactive)
COC(=O)C1(C(=O)OC)C/C=C\CN(S(=O)(=O)c2ccccc2[N+](=O)[O-])CCC1 | 4.4% (inactive)
CCN(Cc1ccncc1)C(=O)CCc1ccccc1 | 9.5% (inactive)
COc1ccc(OC)c(S(=O)(=O)Nc2c(C)nn(C)c2C)c1 | 16.5% (active)
Cc1ccc(S(=O)(=O)N(CC(=O)Nc2cccnc2)c2ccc(Br)cc2)cc1 | 0.4% (inactive)
COc1ccc(Cl)cc1NC(=O)CN(C)C(=O)CCCc1c[nH]c2ccccc12 | 7.5% (inactive)
CNS(=O)(=O)c1cnccc1N1CCN(c2cccc(C)c2)CC1 | -5.1% (inactive)
CCOC(=O)Cc1ncccc1C(=O)Nc1ccc(OC(F)(F)F)cc1 | 29.7% (active)
Nc1nc(SCc2ccc([N+](=O)[O-])cc2)c2ncn(C3OC(CO)C(O)C3O)c2n1 (stereo not given) | -20.4% (inactive)
COc1ccccc1OCCC(=O)OCC(=O)NC(=O)NC(C)(C)C | -7.2% (inactive)
C[C@H]1CN([C@@H](C)CO)C(=O)Cc2cc(NC(=O)Cc3ccccc3)ccc2O[C@H]1CN(C)S(=O)(=O)c1cccs1 | 0.6% (inactive)
COc1cc(C2c3cc4c(cc3C(O)C3COC(=O)C23)OCO4)cc(OC)c1OC (stereo not given) | -3.6% (inactive)
COc1cccc(N(C(=O)CNC(=O)c2ccco2)C(C(=O)NC2CCCCC2)c2cccnc2)c1 (stereo not given) | 5.7% (inactive)
CCOCCC(=O)Nc1ccc2c(c1)c(=O)n(C)n2-c1ccc2ccccc2c1 | -1.8% (inactive)
Cc1c(C(C)CCCO)oc(=O)c2c1Oc1c(C)c(C(C)C[C@@H](C)O)oc(=O)c1C2 (stereo not given in full) | 13.8% (inactive)
COc1cc2c(C(=O)O)c(C)n(C)c2c2ccccc12 | -42.6% (inactive)
